From PubChem
Sampled rows, rich in hits. Any-hit rate of the full collection: about 28%.
Mac1 fbg enh: enhancers of CD11b/CD18 adhesion to fibrinogen, primary screen, K562 cells, luminescence; ATPlite luminescence; 0.07% of 93,000 active; Integrin beta-2 (Homo sapiens) + Integrin alpha-M (Homo sapiens), P05107+P11215; activation, % at 10 µM;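 active means 10 µM primary screen giving 50% or more activity, confirmed by 40% or more on retest at that dose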
CYP2C9 act: human CYP2C9 activators, primary screen, biochemical, luminescence | recombinant CYP2C9, luciferin-H conversion; stronger effect = higher value; factor 1 = untreated enzyme, 0 = blocked | activation factor at 5 µM | 1.4% of 96,000 active;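 active means activation factor of 2 or more for CYP2C9 at a 5 µM dose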;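 further: 0 = sulfaphenazole-blocked wells and 1 = vehicle-only wells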
Target sequence (P11712 whole entry, looked up): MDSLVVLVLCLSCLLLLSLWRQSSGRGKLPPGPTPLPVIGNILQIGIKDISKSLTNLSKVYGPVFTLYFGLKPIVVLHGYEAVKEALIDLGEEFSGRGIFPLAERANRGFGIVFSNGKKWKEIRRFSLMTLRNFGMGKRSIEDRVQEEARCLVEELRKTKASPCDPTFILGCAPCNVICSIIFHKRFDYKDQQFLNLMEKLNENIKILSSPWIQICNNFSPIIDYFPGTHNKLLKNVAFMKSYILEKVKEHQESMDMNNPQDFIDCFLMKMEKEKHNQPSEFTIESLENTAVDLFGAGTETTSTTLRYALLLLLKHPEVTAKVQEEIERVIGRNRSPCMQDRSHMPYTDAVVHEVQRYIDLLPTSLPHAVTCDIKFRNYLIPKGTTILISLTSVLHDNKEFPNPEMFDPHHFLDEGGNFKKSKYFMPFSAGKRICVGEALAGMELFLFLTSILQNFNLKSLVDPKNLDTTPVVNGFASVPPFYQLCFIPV
CYP2C19 inhib: blockers of cytochrome P450 2C19 activity – biochemical, luminescence, ADME assay, primary screen. CYP2C19 Supersomes, luciferin-H EGE luminescence, 30 min. P33261. AID 778, 2007. 21% of 96,000 active. inhibition, % at 5 µM;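 active means CYP2C19 inhibition above a set limit at 5 µM in the primary screen, cut at about 50% in these data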;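 further: plate controls were negative control wells for no effect and 2.5 mM tranylcypromine positive control for full effect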
CYP2C19 act: human CYP2C19 activators, primary screen, biochemical, luminescence; Cytochrome P450 2C19 (Homo sapiens), P33261; recombinant CYP2C19, luciferin-H EGE luminescence; stronger effect = higher value; 0 = fully inhibited enzyme, 1 = untreated enzyme; activation factor at 5 µM; 96,000 tested, under 10 active; AID 1025, 2008;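 active means activation factor of at least 2 at 5 µM in the primary screen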;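 further: 0 = wells with 2.5 mM tranylcypromine and 1 = vehicle-only wells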
CD11b adhes inh: inhibitors of CD11b/CD18 adhesion to fibrinogen, primary screen, K562 cells, luminescence. Integrin beta-2 (Homo sapiens) + Integrin alpha-M (Homo sapiens), P05107+P11215. ATPlite luminescence; Mn2+ added to activate the integrin. inhibition, % at 10 µM. 0.54% of 93,000 active. AID 1497, 2009;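 active means primary inhibition of 50% or more at 10 µM, then 40% or more on retest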
CYP2C9 inh: blockers of cytochrome P450 2C9 activity – biochemical, luminescence, ADME assay, primary screen | P11712 | CYP2C9 Supersomes, luciferin-H conversion | inhibition, % at 5 µM | 20% of 96,000 active;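 active means blocking of liver enzyme CYP2C9 beyond about 50% at 5 µM, limit read from the data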
An asterisk follows results filed as active; · = no result given.

SMILES	Mac1 fbg enh	CYP2C9 act	CYP2C19 inhib	CYP2C19 act	CD11b adhes inh	CYP2C9 inh
COc1ccc(-c2cn3cc(Cl)ccc3n2)cc1OC	-2	0.2	80*	0.2	-11	79*
COc1cccc(CNC(=O)Nc2cccs2)c1	1	0.5	86*	0.1	-16	54*
COC(=O)c1ccc(C)c(NC(=S)NCc2ccc(Cl)cc2)c1	-5	·	·	·	-4	·
CC(Oc1ccc(Cl)cc1Cl)C(=O)N(Cc1ccco1)C1CCS(=O)(=O)C1 (configuration not stated)	-1	0.8	48	0.5	-8	21
COc1ccc(N2C(=O)C3CCCN3C2=O)cc1 (configuration not stated)	-3	1.2	-11	1.1	-16	-25
CC(C)OC(=O)CN1C(=O)C(C)(C)Oc2ccc(C(=O)NC3CC3)cc21	2	0.7	12	0.9	-30	34
CCNC(=O)CSc1nc2cc(OC)c(OC)cc2c(=O)n1CCC1=CCCCC1	1	0.5	52*	0.5	8	52*
Cc1ccc2[nH]c(=O)c(C(c3nnnn3CCc3ccccc3)N3CCOCC3)cc2c1 (configuration not stated)	-2	1	-2	1	-3	-1
Cc1nc2ccccc2nc(C)c1=NOCc1ccccc1Cl	6	·	·	·	-20	·
O=C(Nc1cc(C(F)(F)F)ccc1-n1cncn1)c1ccc(-c2ccccc2)cc1	-1	0.1	58*	0.4	7	94*
O=C(Nc1cc(Sc2ccccn2)cc([N+](=O)[O-])c1)c1ccc([N+](=O)[O-])cc1	·	0.9	7	0.9	·	13
CC(C)(C)c1ccc(/C=N/NC(=O)Cc2c[nH]c3ccccc23)cc1	-3	0.3	28	0.7	25	74*
COc1ccc(OC)c(S(=O)(=O)N2CCC(C(=O)NCCc3ccc(OC)c(OC)c3)CC2)c1	0	0.8	61*	0.4	-31	15
Cc1nc2nc(C)c(CCC(=O)NCc3ccc4c(c3)OCO4)c(C)n2n1	5	0.9	-11	1.1	20	6
CS(=O)(=O)N1CCCC(C(=O)NCCN2CCC(Cc3ccccc3)CC2)C1 (configuration not stated)	-4	1.1	64*	0.4	-6	-7
COc1ccc(-c2nc(C#N)c(N3CCc4ccccc4C3)o2)cc1OC	·	0.8	55*	0.4	·	23
CCOC(=O)CSc1nnc(Cn2nnc(-c3ccccc3)n2)n1C	2	1	10	0.9	8	3
Cc1csc(Sc2ccc([N+](=O)[O-])cc2C(=O)OCC(=O)NC2CCCC(C)C2C)n1 (configuration not stated)	·	0.5	58*	0.4	·	50*
COCCN1CN(S(=O)(=O)c2ccccc2)c2nc3ccccc3nc21	6	0.4	83*	0.2	-14	63*
COCCOC(=O)C1=C(C)NC(=O)NC1c1cn(-c2ccccc2)nc1-c1cccs1 (configuration not stated)	0	0.3	76*	0.2	-17	70*
O=C1CC(c2ccccc2)CN1C(=O)c1ccccc1 (configuration not stated)	2	1.1	52*	0.5	11	-10
O=C(CCNS(=O)(=O)c1ccc(Br)s1)NC1CCCC1	2	2.1*	13	0.9	4	-108
CCC(C)(C)n1nnnc1CN(Cc1ccc(Cl)cc1)Cc1ccco1	6	0	97*	0	-21	96*
CC(=O)NCCn1c(SCC#N)nc2ccccc2c1=O	-1	0.9	24	0.8	-2	6
O=S1CCCSC1c1cccnc1 (configuration not stated)	2	1.1	-5	1	-23	-5
COc1ccc(CCCc2nnc(SCC(=O)Nc3cccc(C)c3)o2)cc1	0	0.4	54*	0.5	-5	64*
Cc1cc(C)c(C)c(C(=O)CSc2nnc(C)c(=O)[nH]2)c1C	1	0.1	8	0.9	-24	94*
